Source: PubChem
BAZ2B inh = inhibitors of human BAZ2B bromodomain. Q9UIF8. AlphaScreen BAZ2B-H3K14Ac peptide displacement. Potency, µM (titrated, usually from 114 µM), for the others: top-dose activity change, negative = inhibition, most hits filed as inhibitors. actives 4.4% (n = 360,000); note: % is set by controls: 0 for no effect and ±100 for the full control effect; nearly all actives have a fitted effect of over 60% in size
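AlphaScreen displacement: compounds (up to 110uM) incubated 30 min at room temperature with a preformed 50 nM BAZ2B/50 nM biotinylated H3K14Ac peptide complex in PBS pH 7.4 with Tween-20. Donor and acceptor beads at 10 ug/mL final added, 20 min light-protected before reading.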
G9a inh = blocks human histone lysine methyltransferase G9a; Q96KQ7; G9a H3K9 monomethylation, AlphaScreen, 2 h; Potency, µM (doses to about 102 µM), without a hit: at the highest dose activity, negative = inhibition, most hits filed as inhibitors; actives 8.8% (n = 350,000); AID 504332; note: % is set by controls: 0 for no effect and ±100 for the full control effect; nearly all actives have a fitted effect of over 75% in size
Target sequence (Q96KQ7 913-1193 limits assumed): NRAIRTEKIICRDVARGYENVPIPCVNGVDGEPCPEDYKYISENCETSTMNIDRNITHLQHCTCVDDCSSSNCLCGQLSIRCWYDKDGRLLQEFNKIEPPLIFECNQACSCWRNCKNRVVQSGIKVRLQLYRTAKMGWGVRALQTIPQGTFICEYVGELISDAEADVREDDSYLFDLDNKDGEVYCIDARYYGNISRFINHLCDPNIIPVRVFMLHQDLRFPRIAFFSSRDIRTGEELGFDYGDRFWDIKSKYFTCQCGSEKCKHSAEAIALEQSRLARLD
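Chemiluminescent proximity detection of H3K9 monomethylation, read after 10 min bead incubation in the dark. Reaction: 20 nM G9a, 500 nM biotin-H3K9 peptide, 20 uM SAM cofactor, 2 h, room temperature, following 15 min enzyme-compound preincubation.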
GLS inhibitor = glutaminase GLS (human) inhibition; O94925; GLS enzymatic activity, qHTS titration; Potency, µM (top dose mostly 45.5 µM), for inactives: at the top dose activity change, negative = inhibition, most hits filed as inhibitors; actives 0.21% (n = 410,000); note: % is set by controls: 0 for no effect and ±100 for the full control effect
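Assay buffer: 45 mM KH2PO4 pH 8.2, 0.02% Tween-20. hKGA acts on L-glutamine (1 mM solution added); product glutamate is reported by an oxidase/peroxidase Amplex Red coupling, with fluorescence taken at baseline and 30 min.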
JMJD2A Tudor inh = blocks the human JMJD2A Tudor domain. actives 4.4% (n = 390,000). AlphaScreen JMJD2A-Tudor / H3K4me3 peptide binding. Potency, µM (titrated, usually from 114 µM), inactives show top-dose activity change, negative = inhibition, actives largely listed as inhibitors. AID 504339; note: % is set by controls: 0 for no effect and ±100 for the full control effect; nearly all actives have a fitted effect of over 50% in size
HP1b chromo inh = inhibitors of HP1-beta chromodomain binding to methylated histone tails | P83916 | actives 0.56% (n = 390,000) | AlphaScreen HP1-beta / biotin-H3K9me3 peptide binding | Potency, µM (doses to about 114 µM), for the others: at the highest dose activity change, negative = inhibition, most hits filed as inhibitors; note: nearly all actives have a fitted effect of over 70% in size
Target sequence (P83916 whole entry, looked up): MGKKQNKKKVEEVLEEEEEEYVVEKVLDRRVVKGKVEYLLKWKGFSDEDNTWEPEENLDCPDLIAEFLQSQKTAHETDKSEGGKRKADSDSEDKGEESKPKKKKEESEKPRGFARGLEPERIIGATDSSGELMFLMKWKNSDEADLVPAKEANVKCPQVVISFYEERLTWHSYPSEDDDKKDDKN
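AlphaScreen: HP1-beta (50 nM) preformed 30 min with biotin-H3(1-18)K9me3 peptide (50 nM) in PBS pH 7.4, 0.01% Tween-20. Compound added for 30 min at RT, then streptavidin donor/nickel chelate acceptor beads (10 ug/mL) for 30 min.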
* hit, by the source's call; [ ] = remark or other dose. This is a sample that favours compounds with a hit; in the whole collection about 10% have one here. Calls come from the whole dose curve; as a rule, active = well fitted curve in the direction sought with a large enough effect; inconclusive = small, poorly fitted or top-dose-only effect, or another doubt; inactive = no such curve, though single readings can be large; an effect the other way counts as inactive or inconclusive. Potency is the fitted concentration of half-maximal effect.

For CCS(=O)(=O)NCCc1csc2nc(-c3ccc(OC)cc3)nn12 the results were BAZ2B inh 3%, G9a inh 3%[59 µM], GLS inhibitor -3%, JMJD2A Tudor inh 5% and HP1b chromo inh 37%.
COc1cccc(C2C(C(=O)c3ccc(C)o3)=C(O)C(=O)N2CCN2CCOCC2)c1 (stereo unspecified) was read as BAZ2B inh -14%, GLS inhibitor -3%, JMJD2A Tudor inh -35% and HP1b chromo inh 67%.
`CN(C)CCOc1cccc(Cl)c1` gave BAZ2B inh inconclusive, G9a inh 8.9µM*, GLS inhibitor 4%, JMJD2A Tudor inh 22µM* and HP1b chromo inh inconclusive.
Cc1ccc(SCCC(=O)OCC(=O)Nc2ccc(C(N)=O)cc2)cc1 was read as BAZ2B inh -6%, G9a inh inconclusive, GLS inhibitor 0%, JMJD2A Tudor inh -4% and HP1b chromo inh 26%.
`O=c1/c(=C/c2ccco2)sc2nc(-c3ccccc3Br)nn12` gave BAZ2B inh 45µM*, G9a inh 22µM*, GLS inhibitor -3%, JMJD2A Tudor inh 50µM* and HP1b chromo inh 8.9µM*.
For CCCC(C(=O)Nc1ccc2c(C)cc(=O)oc2c1)c1ccccc1 (stereo unspecified) the results were BAZ2B inh 56µM*, G9a inh 22µM*, GLS inhibitor -3%, JMJD2A Tudor inh -24% and HP1b chromo inh 13%.
`CC(=O)N1CCN(C(=S)c2ccc(-c3ccc(Cl)cc3)o2)CC1` gave BAZ2B inh -6%, G9a inh 4µM*, GLS inhibitor -4%, JMJD2A Tudor inh inconclusive and HP1b chromo inh -68%.
O=C(CCN1C(=O)CSc2ccccc21)Nc1cccc(C(F)(F)F)c1 was read as BAZ2B inh 10%, G9a inh 20%[2.33 µM], GLS inhibitor 1%, JMJD2A Tudor inh -9% and HP1b chromo inh 26%.
Screening CN(C)S(=O)(=O)N(CC(=O)NCCSCc1ccccc1Cl)c1ccccc1 returned BAZ2B inh -4%, G9a inh 5%[59 µM], GLS inhibitor -10%, JMJD2A Tudor inh -14% and HP1b chromo inh 0%.
Screening CC(C)(CNc1ccc(C(F)(F)F)cc1[N+](=O)[O-])N1CCOCC1 returned BAZ2B inh inconclusive, G9a inh 71µM*, GLS inhibitor 0%, JMJD2A Tudor inh inconclusive and HP1b chromo inh -11%.
Cc1nc2sc(C(c3ccco3)N3CCN(c4ccccc4)CC3)c(O)n2n1 (stereo unspecified) was read as BAZ2B inh -36%, G9a inh 45µM*, GLS inhibitor 29%, JMJD2A Tudor inh -26% and HP1b chromo inh 31%.
For C(=N\Nc1nc(Nc2ccccc2)nc(Nc2ccccc2)n1)/c1cccnc1 the results were BAZ2B inh -22%, G9a inh 14%, GLS inhibitor 3%, JMJD2A Tudor inh -22% and HP1b chromo inh 11%.
`O=C(O/N=C\c1ccc(N2CCCCC2)c([N+](=O)[O-])c1)c1cccc(C(F)(F)F)c1` gave BAZ2B inh inconclusive, G9a inh 5µM*, GLS inhibitor -1%, JMJD2A Tudor inh inconclusive and HP1b chromo inh inconclusive.
CN1CC(c2ccccn2)C2(SC(=S)N(Cc3ccccc3)C2=O)C12C(=O)Nc1ccccc12 (stereo unspecified) was read as BAZ2B inh 14µM*, GLS inhibitor 2%, JMJD2A Tudor inh 22µM* and HP1b chromo inh inconclusive.
COc1ccc(OC)c(S(=O)(=O)Nc2cc3c(cc2N2CCCC2)n(C)c(=O)c(=O)n3C)c1 was read as BAZ2B inh 50µM*, G9a inh 10µM*, GLS inhibitor inconclusive, JMJD2A Tudor inh 32µM* and HP1b chromo inh 7%.
Cc1ccc2nc(NC(=O)C3CCN(S(=O)(=O)c4cc([N+](=O)[O-])ccc4Cl)CC3)sc2c1 was read as BAZ2B inh 35µM*, G9a inh inconclusive, GLS inhibitor -23%, JMJD2A Tudor inh 40µM* and HP1b chromo inh inconclusive.
`O=c1[nH]c(-c2ccccn2)nc(C(F)(F)F)c1Br` gave BAZ2B inh 28µM*, G9a inh 14%, GLS inhibitor 4%, JMJD2A Tudor inh 18µM* and HP1b chromo inh 1%.
For Cc1ccc(C(=O)OCC(=O)Nc2c(C)nn(-c3ccccc3)c2C)c(O)c1 the results were GLS inhibitor -4%.
`C/C(=N/NC(=O)OC(C)(C)C)c1ccco1` gave BAZ2B inh 15%, G9a inh 10%, GLS inhibitor 2%, JMJD2A Tudor inh -6% and HP1b chromo inh 48%.
For CCCCC(=O)NCCNc1nc2c(c(=O)n(C)c(=O)n2C)n1Cc1ccccc1 the results were BAZ2B inh 3%, G9a inh 0%[12.7 µM], GLS inhibitor 25%, JMJD2A Tudor inh inconclusive and HP1b chromo inh 28%.
`COc1ccc(C(=O)N/C(=C\c2cccc([N+](=O)[O-])c2)C(=O)Nc2cccc(C(=O)O)c2)cc1` gave BAZ2B inh -3%, G9a inh 2%, GLS inhibitor -15%, JMJD2A Tudor inh 1%[11.4 µM] and HP1b chromo inh 14%.
CC(=O)c1ccc(NC(=O)Cn2c(-n3nc(C)cc3C)nc(C)c(C)c2=O)cc1 was read as BAZ2B inh -6%, G9a inh 4µM*, GLS inhibitor -8%, JMJD2A Tudor inh -18% and HP1b chromo inh 40%.
For CCn1c(COc2ccc(Cl)cc2)nnc1SCc1ccc(C#N)cc1 the results were BAZ2B inh -1%, G9a inh 40µM*, GLS inhibitor -8%, JMJD2A Tudor inh -24%[11.4 µM] and HP1b chromo inh 62%.
COc1ccc(C(=O)NCCCN2CCOCC2)cc1 was read as BAZ2B inh 4%, G9a inh 33%, GLS inhibitor -12%, JMJD2A Tudor inh 3% and HP1b chromo inh 33%.
For Cc1ccc(N(Cc2ccccc2)C(=O)c2ccc(C)c(S(=O)(=O)N3CCOCC3)c2)cc1 the results were BAZ2B inh 0%, G9a inh 11%[59 µM], GLS inhibitor -3%, JMJD2A Tudor inh -15% and HP1b chromo inh 24%.
For COc1cc2sc3ccc(C#CC4(O)CCCCC4)cc3c(=O)c2cc1OC the results were GLS inhibitor -8%, JMJD2A Tudor inh 3% and HP1b chromo inh 43%.
CN(Cc1ccccc1)C(=S)Nc1cccnc1 was read as BAZ2B inh -22%, G9a inh -6%, GLS inhibitor -8%, JMJD2A Tudor inh 56µM* and HP1b chromo inh 6%.
For COc1ccc2c(/C=N/Nc3ccc(C(=O)O)cc3)c[nH]c2c1 the results were BAZ2B inh inconclusive, G9a inh inconclusive, GLS inhibitor 40%, JMJD2A Tudor inh inconclusive and HP1b chromo inh 9%.
Screening NC(=O)CC(NC(=O)c1ccccc1)c1ccc(N2CCCCCCC2)c([N+](=O)[O-])c1 (stereo unspecified) returned BAZ2B inh inconclusive, G9a inh 45µM*, GLS inhibitor -5%, JMJD2A Tudor inh -35% and HP1b chromo inh 9%.
Oc1c(C(c2ccccc2)N2CCCCC2)sc2ncnn12 (stereo unspecified) was read as BAZ2B inh 6%, G9a inh 16%[59 µM], GLS inhibitor -1%, JMJD2A Tudor inh -14% and HP1b chromo inh 35%.
Screening CCN(Cc1ccccc1)C(=O)CCNS(=O)(=O)c1ccc2c(c1)CC(C)N2C(C)=O (stereo unspecified) returned BAZ2B inh 0%, G9a inh 26%[59 µM], GLS inhibitor 1%, JMJD2A Tudor inh -3% and HP1b chromo inh 32%.
For CCC12CCCN3CCC4(C(=C(C(=O)OC)C1)Nc1ccccc14)C32 (stereo unspecified) the results were BAZ2B inh inconclusive, G9a inh 2.8µM*, GLS inhibitor -4%, JMJD2A Tudor inh inconclusive and HP1b chromo inh -11%.
`CCOC(=O)C(NS(=O)(=O)c1ccccc1)(C(F)(F)F)P(=O)(OCC(C)C)OCC(C)C` (stereo unspecified) gave BAZ2B inh 2%, G9a inh 10µM*, GLS inhibitor 9%, JMJD2A Tudor inh -16% and HP1b chromo inh 13%.
